According to the supplement of paper PMC10849652:
Of roughly 8,800 targets only a part is listed; those with a hit were picked by preference. About 0.5% of all pairs of compound and target were hits. Unmarked numbers belong to inactive results.

Tests used:
Assay in all cases: log2 fold change, soluble protein after heating vs DMSO (PISA); higher = thermal stabilisation; K562 lysate, 10 uM; active = over 0.2 and 3.5 SD of the protein, either way, in both replicates (recomputed)
lapatinib = compound: CS(=O)(=O)CCNCc1ccc(-c2ccc3ncnc(Nc4ccc(OCc5cccc(F)c5)c(Cl)c4)c3c2)o1 [lapatinib]
In short: (§1)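 To prepare the extract, K562 pellets were dounce-homogenised in PBS pH 7.4 with 1 mM MgCl2, giving crude material at 1 mg/mL protein. This was treated with 10 μM compound for 30 min, then heated in aliquots for 3 min over 48°C-58°C before pooling and addition of NP-40 to 0.5% at 4°C. Centrifugation at 21,000xg for 90 min left soluble protein in the supernatant, which TMTpro 16plex LC-MS/MS quantified with equalised channel sums. Results are log-two fold changes in thermal stability compared with solvent controls, from duplicates.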

pictilisib = compound: CS(=O)(=O)N1CCN(Cc2cc3nc(-c4cccc5[nH]ncc45)nc(N4CCOCC4)c3s2)CC1 [pictilisib]
In short: as §1

crizotinib = compound: C[C@@H](Oc1cc(-c2cnn(C3CCNCC3)c2)cnc1N)c1c(Cl)ccc(F)c1Cl [crizotinib]
In short: as §1

[1] = compound: C[C@H](C1=CC=C(C=C1)C(=O)NC2=C3C=CNC3=NC=C2)N
In short: as §1

duvelisib = compound: C[C@H](Nc1ncnc2nc[nH]c12)c1cc2cccc(Cl)c2c(=O)n1-c1ccccc1 [duvelisib]
In short: as §1

gandotinib = compound: Cc1cc(Nc2cc(CN3CCOCC3)c3nc(C)c(Cc4ccc(Cl)cc4F)n3n2)n[nH]1 [gandotinib]
In short: as §1

tozasertib = compound: Cc1cc(Nc2cc(N3CCN(C)CC3)nc(Sc3ccc(NC(=O)C4CC4)cc3)n2)n[nH]1 [tozasertib]
In short: as §1

doramapimod = compound: Cc1ccc(-n2nc(C(C)(C)C)cc2NC(=O)Nc2ccc(OCCN3CCOCC3)c3ccccc23)cc1 [doramapimod]
In short: as §1

bafetinib = compound: Cc1ccc(NC(=O)c2ccc(CN3CC[C@H](N(C)C)C3)c(C(F)(F)F)c2)cc1Nc1nccc(-c2cncnc2)n1 [bafetinib]
In short: as §1

[2] = compound: Cc1cccc(CC(=O)N2CCc3c2ccc(-c2cn(C)c4ncnc(N)c24)c3F)n1
In short: as §1

nilotinib = compound: Cc1cn(-c2cc(NC(=O)c3ccc(C)c(Nc4nccc(-c5cccnc5)n4)c3)cc(C(F)(F)F)c2)cn1 [nilotinib]
In short: as §1

[3] = compound: Cc1nc(Nc2n[nH]c3c2CN(C(=O)N[C@H](CN(C)C)c2ccccc2)C3(C)C)c2sccc2n1
In short: as §1

dasatinib = compound: Cc1nc(Nc2ncc(C(=O)Nc3c(C)cccc3Cl)s2)cc(N2CCN(CCO)CC2)n1 [dasatinib]
In short: as §1

[4] = compound: Cc1ncc(-c2ccnc(Nc3ccc(S(C)(=O)=O)cc3)n2)n1C(C)C
In short: as §1

[5] = compound: Cn1cc(-c2ccc3c(c2)CCN3C(=O)Cc2cccc(C(F)(F)F)c2)c2c(N)ncnc21
In short: as §1

quisinostat = compound: Cn1cc(CNCC2CCN(c3ncc(C(=O)NO)cn3)CC2)c2ccccc21 [quisinostat]
In short: as §1

tipifarnib = compound: Cn1cncc1[C@@](N)(c1ccc(Cl)cc1)c1ccc2c(c1)c(-c1cccc(Cl)c1)cc(=O)n2C [tipifarnib]
In short: as §1

[6] = compound: NC(=O)Nc1cc(-c2cccc(F)c2)sc1C(=O)N[C@H]1CCCNC1
In short: as §1

[7] = compound: NC(=O)c1cnc(N[C@@H]2CCCC[C@@H]2N)nc1Nc1cccc(-n2nccn2)c1
In short: as §1

[8] = compound: NC1(c2ccc(-c3nc4ccn5c(=O)[nH]nc5c4cc3-c3ccccc3)cc2)CCC1
In short: as §1

UniProt P06753, sequence (P06753 whole entry, looked up): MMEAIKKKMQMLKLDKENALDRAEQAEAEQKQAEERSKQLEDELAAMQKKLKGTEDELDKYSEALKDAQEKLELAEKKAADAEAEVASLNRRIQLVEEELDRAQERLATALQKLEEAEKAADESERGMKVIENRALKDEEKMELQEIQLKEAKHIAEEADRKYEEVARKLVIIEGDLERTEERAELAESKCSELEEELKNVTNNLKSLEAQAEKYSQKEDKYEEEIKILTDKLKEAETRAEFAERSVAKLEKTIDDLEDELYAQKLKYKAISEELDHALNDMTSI
UniProt O75865, sequence (O75865 whole entry, looked up): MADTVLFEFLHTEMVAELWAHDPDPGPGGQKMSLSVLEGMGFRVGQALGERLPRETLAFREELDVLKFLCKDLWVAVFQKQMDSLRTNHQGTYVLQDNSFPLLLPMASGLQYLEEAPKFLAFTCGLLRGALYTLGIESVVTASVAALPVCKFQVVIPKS
UniProt Q9UNY4, sequence (Q9UNY4 whole entry, looked up): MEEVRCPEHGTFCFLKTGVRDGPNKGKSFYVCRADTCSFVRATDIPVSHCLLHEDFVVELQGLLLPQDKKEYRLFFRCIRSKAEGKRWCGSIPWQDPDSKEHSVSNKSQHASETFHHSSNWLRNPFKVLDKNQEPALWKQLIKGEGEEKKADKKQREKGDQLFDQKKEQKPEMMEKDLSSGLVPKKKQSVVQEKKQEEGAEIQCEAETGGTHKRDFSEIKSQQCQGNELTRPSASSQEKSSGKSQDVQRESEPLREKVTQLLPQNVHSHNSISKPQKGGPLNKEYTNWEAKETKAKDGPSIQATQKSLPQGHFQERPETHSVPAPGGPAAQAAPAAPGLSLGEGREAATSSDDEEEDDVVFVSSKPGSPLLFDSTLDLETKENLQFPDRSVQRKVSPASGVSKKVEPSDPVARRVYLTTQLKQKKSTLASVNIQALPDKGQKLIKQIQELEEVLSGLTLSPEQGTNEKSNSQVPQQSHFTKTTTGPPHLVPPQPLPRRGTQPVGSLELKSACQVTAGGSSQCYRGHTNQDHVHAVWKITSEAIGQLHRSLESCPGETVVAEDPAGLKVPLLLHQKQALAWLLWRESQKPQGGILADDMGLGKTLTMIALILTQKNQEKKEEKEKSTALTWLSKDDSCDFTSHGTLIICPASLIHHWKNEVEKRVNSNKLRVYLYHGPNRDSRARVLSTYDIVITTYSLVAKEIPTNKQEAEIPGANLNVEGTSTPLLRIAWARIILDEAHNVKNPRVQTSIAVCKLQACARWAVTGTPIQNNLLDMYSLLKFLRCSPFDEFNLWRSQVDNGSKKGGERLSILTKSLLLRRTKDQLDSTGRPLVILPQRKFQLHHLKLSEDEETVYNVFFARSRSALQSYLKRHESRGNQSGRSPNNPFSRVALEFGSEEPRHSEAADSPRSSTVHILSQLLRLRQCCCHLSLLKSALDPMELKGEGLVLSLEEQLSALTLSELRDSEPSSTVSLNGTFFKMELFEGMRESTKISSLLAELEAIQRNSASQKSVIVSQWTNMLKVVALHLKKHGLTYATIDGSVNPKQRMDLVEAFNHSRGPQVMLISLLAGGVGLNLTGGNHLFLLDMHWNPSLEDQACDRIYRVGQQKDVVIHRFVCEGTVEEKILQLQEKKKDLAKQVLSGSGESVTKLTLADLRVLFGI
UniProt P67936, sequence (P67936 whole entry, looked up): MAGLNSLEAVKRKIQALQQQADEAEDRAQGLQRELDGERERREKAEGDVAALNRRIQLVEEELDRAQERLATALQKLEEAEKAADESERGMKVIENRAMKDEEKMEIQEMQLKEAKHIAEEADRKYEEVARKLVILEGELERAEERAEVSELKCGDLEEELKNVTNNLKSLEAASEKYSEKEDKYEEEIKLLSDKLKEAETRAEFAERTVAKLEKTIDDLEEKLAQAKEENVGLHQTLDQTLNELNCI
UniProt Q15386, sequence (Q15386 whole entry, looked up): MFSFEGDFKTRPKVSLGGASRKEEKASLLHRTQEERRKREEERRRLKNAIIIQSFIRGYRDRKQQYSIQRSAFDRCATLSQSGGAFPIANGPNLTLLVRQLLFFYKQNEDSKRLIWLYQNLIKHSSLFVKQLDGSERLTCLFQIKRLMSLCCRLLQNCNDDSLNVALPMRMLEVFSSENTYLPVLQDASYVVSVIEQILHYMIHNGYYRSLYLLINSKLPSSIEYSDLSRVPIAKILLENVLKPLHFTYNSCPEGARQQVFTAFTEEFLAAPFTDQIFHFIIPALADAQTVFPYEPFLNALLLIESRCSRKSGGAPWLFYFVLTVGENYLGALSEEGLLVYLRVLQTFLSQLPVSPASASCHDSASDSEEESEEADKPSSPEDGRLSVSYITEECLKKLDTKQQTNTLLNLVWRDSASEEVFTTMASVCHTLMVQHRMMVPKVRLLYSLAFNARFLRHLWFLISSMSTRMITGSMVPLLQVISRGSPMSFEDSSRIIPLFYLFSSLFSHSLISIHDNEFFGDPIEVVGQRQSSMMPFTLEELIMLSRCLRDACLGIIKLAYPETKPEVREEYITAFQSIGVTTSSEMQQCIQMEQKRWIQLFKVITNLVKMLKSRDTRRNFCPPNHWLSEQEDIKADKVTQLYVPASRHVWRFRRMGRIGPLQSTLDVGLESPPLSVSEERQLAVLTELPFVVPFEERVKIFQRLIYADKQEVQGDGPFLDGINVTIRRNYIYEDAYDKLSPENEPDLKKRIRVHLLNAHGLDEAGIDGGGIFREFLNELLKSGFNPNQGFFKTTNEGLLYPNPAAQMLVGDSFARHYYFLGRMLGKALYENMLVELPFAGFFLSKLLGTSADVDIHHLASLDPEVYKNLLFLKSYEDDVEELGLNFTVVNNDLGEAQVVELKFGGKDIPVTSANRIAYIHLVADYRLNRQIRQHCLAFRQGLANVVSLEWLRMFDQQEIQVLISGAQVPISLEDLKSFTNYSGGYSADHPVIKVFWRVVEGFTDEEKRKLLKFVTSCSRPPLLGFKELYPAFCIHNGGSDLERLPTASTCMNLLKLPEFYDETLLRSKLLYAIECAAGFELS
UniProt P48553, sequence (P48553 whole entry, looked up): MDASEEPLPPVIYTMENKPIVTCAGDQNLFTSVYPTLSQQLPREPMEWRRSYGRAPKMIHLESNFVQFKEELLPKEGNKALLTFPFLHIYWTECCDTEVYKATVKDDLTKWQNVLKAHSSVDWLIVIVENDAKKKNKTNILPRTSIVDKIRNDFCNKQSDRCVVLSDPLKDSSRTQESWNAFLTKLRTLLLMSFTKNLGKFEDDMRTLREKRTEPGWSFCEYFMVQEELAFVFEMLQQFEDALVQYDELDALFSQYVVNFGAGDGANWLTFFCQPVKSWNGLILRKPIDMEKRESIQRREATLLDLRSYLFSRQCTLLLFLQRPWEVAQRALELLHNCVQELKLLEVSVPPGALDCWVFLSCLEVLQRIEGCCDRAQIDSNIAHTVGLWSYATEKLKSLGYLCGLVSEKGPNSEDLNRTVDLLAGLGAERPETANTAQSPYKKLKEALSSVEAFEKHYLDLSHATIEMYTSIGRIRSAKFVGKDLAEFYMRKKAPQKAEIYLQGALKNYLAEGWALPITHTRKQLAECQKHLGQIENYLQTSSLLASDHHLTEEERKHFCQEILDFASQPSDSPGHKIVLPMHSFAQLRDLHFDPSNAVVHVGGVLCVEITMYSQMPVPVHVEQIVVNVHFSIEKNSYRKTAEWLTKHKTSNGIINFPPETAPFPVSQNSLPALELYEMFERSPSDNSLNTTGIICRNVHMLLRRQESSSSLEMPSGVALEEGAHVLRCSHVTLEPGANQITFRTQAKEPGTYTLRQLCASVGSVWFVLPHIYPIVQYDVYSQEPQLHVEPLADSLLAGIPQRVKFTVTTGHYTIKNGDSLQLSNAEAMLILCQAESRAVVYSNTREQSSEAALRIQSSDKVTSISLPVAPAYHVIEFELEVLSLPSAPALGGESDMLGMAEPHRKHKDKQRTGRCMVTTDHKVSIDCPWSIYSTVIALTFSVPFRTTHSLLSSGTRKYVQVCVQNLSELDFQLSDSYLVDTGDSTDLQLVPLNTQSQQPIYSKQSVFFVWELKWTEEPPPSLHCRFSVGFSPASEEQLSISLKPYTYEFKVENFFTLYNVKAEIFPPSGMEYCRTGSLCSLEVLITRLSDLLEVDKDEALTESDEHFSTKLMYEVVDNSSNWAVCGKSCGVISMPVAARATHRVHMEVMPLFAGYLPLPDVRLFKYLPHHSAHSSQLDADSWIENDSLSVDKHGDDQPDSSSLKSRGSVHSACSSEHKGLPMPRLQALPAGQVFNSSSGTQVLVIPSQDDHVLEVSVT
UniProt Q13509, sequence (Q13509 whole entry, looked up): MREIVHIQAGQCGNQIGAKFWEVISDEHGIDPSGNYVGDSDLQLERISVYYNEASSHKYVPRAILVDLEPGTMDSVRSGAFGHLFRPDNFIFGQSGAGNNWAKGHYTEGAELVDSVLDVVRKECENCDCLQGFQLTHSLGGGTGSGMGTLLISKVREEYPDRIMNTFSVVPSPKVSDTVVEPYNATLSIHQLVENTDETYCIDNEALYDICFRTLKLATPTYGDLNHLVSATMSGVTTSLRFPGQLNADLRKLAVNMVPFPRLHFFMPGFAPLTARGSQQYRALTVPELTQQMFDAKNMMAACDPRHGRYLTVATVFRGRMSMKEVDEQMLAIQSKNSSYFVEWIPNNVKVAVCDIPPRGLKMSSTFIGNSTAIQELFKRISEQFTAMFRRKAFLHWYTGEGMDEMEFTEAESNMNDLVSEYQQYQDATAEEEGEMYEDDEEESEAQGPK
UniProt P62256, sequence (P62256 whole entry, looked up): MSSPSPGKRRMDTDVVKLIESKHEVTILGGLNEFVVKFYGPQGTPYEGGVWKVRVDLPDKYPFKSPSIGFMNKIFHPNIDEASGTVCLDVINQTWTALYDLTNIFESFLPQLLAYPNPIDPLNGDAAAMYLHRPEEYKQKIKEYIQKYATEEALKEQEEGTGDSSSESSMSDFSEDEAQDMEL
UniProt O14933, sequence (O14933 whole entry, looked up): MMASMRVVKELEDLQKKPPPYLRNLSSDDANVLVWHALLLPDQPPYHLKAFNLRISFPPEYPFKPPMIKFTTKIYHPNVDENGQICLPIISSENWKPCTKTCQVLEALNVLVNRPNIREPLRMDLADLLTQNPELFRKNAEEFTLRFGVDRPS

Row | Target | log2 fold change (lapatinib) | log2 fold change (pictilisib) | log2 fold change (crizotinib) | log2 fold change [1] | log2 fold change (duvelisib) | log2 fold change (gandotinib) | log2 fold change (tozasertib) | log2 fold change (doramapimod) | log2 fold change (bafetinib) | log2 fold change [2] | log2 fold change (nilotinib) | log2 fold change [3] | log2 fold change (dasatinib) | log2 fold change [4] | log2 fold change [5] | log2 fold change (quisinostat) | log2 fold change (tipifarnib) | log2 fold change [6] | log2 fold change [7] | log2 fold change [8]
1 | TPM3 isoform 2 (UniProt P06753) | -0.012 | 0.021 | 0.093 | 0.095 | 0.003 | -0.169 | 0.067 | 0.02 | 0.055 | -0.152 | -0.048 | 0.019 | 0.012 | -0.005 | 0.014 | 0.14 | 0.06 | -0.024 | -0.003 | 0.047
2 | TUBGCP5 (UniProt Q96RT8) | 0.11 | 0.037 | -0.064 | -0.044 | 0.103 | -0.009 | 0.113 | 0.044 | -0.121 | 0.101 | 0.024 | 0.04 | 0.119 | 0.048 | -0.094 | 0.203 | 0.012 | 0.077 | -0.68 (active) | –
3 | TTF2 (UniProt Q9UNY4) | 0.028 | -0.048 | -0.104 | -0.052 | 0 | 0 | 0.019 | 0.053 | -0.02 | 0.102 | -0.008 | -0.062 | -0.012 | -0.023 | 0.018 | -0.042 | 0.004 | 0.02 | 0.019 | -0.067
4 | UBE3C (UniProt Q15386) | -0.004 | -0.029 | -0.055 | -0.039 | 0.007 | -0.075 | 0 | 0.038 | -0.036 | 0.021 | -0.006 | 0.025 | -0.047 | -0.017 | 0.049 | 0.013 | 0.01 | 0.061 | 0.027 | -0.053
5 | TRAPPC10 (UniProt P48553) | 0 | 0 | -0.034 | -0.101 | -0.016 | 0.022 | -0.01 | -0.027 | -0.007 | 0.074 | 0.008 | 0 | 0.011 | -0.003 | 0.02 | -0.006 | 0.011 | 0.035 | 0.026 | -0.05
6 | TUBB6 (UniProt Q9BUF5) | -0.038 | -0.015 | -0.056 | 0.003 | 0.009 | -0.009 | -0.02 | -0.047 | -0.023 | -0.018 | -0.002 | -0.023 | -0.031 | 0.006 | -0.006 | -0.028 | 0.021 | 0.022 | -0.001 | 0.004
7 | TMEM87A (UniProt Q8NBN3) | -0.007 | -0.015 | 0.016 | -0.082 | 0.012 | 0.242 (active) | -0.029 | 0.026 | -0.007 | 0.248 (active) | -0.009 | 0.055 | -0.007 | 0.027 | 0.03 | -0.021 | 0.024 | 0.003 | 0.03 | 0.017
8 | UBE2L6 (UniProt O14933) | 0.059 | 0.062 | -0.014 | 0.088 | 0.033 | -0.105 | 0.109 | -0.013 | -0.267 | -0.024 | 0.038 | -0.139 | -0.018 | 0.036 | -0.055 | 0.024 | 0.043 | -0.032 | -0.002 | -0.096
9 | UBE2H (UniProt P62256) | 0.002 | -0.022 | 0.011 | 0.174 | 0.016 | -0.172 | 0.024 | 0.003 | 0.009 | -0.188 | -0.021 | -0.041 | 0.046 | 0.02 | 0.021 | -0.015 | -0.049 | 0.014 | 0.005 | -0.041
10 | TMEM70 (UniProt Q9BUB7) | -0.002 | -0.012 | -0.082 | -0.304 (active) | 0.011 | 0.057 | -0.014 | 0.092 | -0.038 | 0.138 | -0.05 | -0.046 | -0.065 | 0.023 | -0.003 | -0.206 | -0.007 | 0.02 | 0.009 | -0.001
11 | TXNRD2 (UniProt Q9NNW7) | 0 | -0.017 | 0.003 | -0.046 | 0.084 | 0.059 | -0.042 | -0.066 | 0.041 | 0.034 | 0.063 | 0.008 | 0.039 | 0.071 | 0.015 | -0.017 | -0.005 | -0.023 | -0.006 | -0.05
12 | TUBB3 (UniProt Q13509) | 0.015 | 0.032 | -0.027 | 0.018 | 0.026 | 0.02 | 0.001 | -0.005 | 0.021 | 0.001 | 0.029 | -0.028 | -0.027 | -0.003 | 0.024 | -0.004 | -0.013 | 0.039 | 0.006 | 0.006
13 | TPM4 isoform 2 (UniProt P67936) | 0.007 | 0 | 0.091 | 0.329 (active) | 0.011 | -0.138 | -0.027 | 0.002 | 0.075 | -0.164 | 0.052 | -0.048 | 0.059 | 0.076 | -0.011 | 0.122 | 0.024 | -0.039 | 0.029 | 0.02
14 | TRIM56 (UniProt Q9BRZ2) | 0.001 | -0.002 | -0.002 | 0.085 | 0.003 | -0.071 | 0 | 0.023 | -0.132 | 0.085 | 0.033 | 0.031 | -0.073 | -0.006 | 0.017 | -0.043 | -0.048 | 0.005 | -0.01 | 0.007
15 | TRAPPC6A isoform 2 (UniProt O75865) | 0.02 | 0.015 | 0.001 | -0.146 | -0.006 | 0.14 | -0.039 | -0.01 | 0.017 | 0.05 | 0.015 | -0.09 | -0.026 | 0.02 | -0.058 | 0.006 | 0.048 | -0.048 | -0.008 | 0.076
16 | TBC1D23 (UniProt Q9NUY8) | -0.007 | -0.016 | -0.031 | -0.033 | -0.012 | 0.03 | 0.034 | 0.017 | -0.027 | 0.048 | 0.013 | -0.018 | -0.001 | -0.005 | -0.021 | -0.028 | 0.018 | 0.01 | -0.032 | -0.004
